Reference: PMC5700166
Positions count from the first letter of the chain named.

Legend:
Assay in all cases: protein-binding microarray (PBM); PBM: ~300 nM protein, 6 mM HEPES pH 7.8, 80 mM KCl, 0.5 mM EDTA, 0.5 mM EGTA, 6% glycerol, 35 ng/ul poly-dIdC, 1% milk, 1 h, room temperature; Ap Aiptasia and Nv Nematostella (sea anemones) / Co Capsaspora / Aq Amphimedon (sponge) / Dm Drosophila / Hu human; RHD is the Rel homology domain; high values mean tight binding
Conditions in all cases: dsDNA, one strand shown
GST-Ap-NF-kB RHD = target: T1, GST-Ap-NF-kB RHD (Exaiptasia pallida (Aiptasia), UniProt A0A913YAJ5 2-422)
T1 sequence: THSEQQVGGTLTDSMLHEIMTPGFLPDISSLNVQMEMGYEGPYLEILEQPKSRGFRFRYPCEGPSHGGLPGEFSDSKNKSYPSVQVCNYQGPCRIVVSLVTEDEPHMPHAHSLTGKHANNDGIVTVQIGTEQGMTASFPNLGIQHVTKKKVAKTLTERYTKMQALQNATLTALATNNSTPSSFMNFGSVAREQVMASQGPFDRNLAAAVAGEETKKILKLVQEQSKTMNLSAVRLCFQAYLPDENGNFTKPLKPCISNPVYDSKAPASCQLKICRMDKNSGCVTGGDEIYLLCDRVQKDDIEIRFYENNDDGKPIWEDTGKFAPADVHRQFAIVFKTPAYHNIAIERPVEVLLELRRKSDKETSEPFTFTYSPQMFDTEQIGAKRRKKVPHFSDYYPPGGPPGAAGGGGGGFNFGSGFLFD

[1] = target: T2, GST-Nv-NF-kB (Cys allele) (Nematostella vectensis, UniProt E5G601 2-411)
T2 sequence: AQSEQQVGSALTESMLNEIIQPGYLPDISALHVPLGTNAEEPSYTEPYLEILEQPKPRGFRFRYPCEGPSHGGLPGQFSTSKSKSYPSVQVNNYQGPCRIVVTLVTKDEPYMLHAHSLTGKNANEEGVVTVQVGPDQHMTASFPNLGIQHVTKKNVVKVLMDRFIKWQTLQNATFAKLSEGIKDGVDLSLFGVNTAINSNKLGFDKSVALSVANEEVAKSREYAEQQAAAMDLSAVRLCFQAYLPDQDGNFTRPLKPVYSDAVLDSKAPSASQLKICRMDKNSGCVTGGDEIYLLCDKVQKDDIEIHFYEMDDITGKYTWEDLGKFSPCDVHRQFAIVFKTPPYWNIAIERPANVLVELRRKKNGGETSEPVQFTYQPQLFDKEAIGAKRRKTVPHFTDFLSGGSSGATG

[2] = target: T3, GST-Nv-NF-kB (Ser allele) (Nematostella vectensis, UniProt A7UNT2 2-411)
T3 sequence: T2 sequence with Q21R, C66S, S207N, E215Q, V217A, E225K, A268E, D399E

GST-Co-NF-kB = target: T4, GST-Co-NF-kB (Capsaspora owczarzaki, UniProt F1ARL5 200-546)
T4 sequence: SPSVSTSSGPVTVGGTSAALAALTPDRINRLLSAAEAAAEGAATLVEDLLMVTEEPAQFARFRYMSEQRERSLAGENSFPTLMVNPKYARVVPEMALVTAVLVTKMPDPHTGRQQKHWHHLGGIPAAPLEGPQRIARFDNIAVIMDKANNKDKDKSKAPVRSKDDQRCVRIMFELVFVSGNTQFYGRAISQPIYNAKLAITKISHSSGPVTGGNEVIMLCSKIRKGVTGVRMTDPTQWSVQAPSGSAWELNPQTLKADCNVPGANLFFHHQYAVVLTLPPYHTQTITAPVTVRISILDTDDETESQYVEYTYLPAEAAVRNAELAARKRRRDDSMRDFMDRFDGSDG

GST-Dm-Relish = target: T5, GST-Dm-Relish (Drosophila melanogaster, UniProt Q94527 99-473)
T5 sequence: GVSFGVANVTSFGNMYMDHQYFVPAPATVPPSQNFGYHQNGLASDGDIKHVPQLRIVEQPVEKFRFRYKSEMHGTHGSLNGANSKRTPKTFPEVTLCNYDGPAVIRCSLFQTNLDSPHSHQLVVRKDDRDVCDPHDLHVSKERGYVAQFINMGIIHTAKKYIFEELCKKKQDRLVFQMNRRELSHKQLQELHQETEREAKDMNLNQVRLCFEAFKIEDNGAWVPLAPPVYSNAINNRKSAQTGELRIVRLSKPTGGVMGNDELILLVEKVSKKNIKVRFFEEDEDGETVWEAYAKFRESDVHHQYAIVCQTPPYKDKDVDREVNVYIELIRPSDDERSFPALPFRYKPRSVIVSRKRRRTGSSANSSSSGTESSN

GST-Aq-NF-kB = target: T6, GST-Aq-NF-kB (Amphimedon queenslandica, UniProt A9Y5G7 2-389)
T6 sequence: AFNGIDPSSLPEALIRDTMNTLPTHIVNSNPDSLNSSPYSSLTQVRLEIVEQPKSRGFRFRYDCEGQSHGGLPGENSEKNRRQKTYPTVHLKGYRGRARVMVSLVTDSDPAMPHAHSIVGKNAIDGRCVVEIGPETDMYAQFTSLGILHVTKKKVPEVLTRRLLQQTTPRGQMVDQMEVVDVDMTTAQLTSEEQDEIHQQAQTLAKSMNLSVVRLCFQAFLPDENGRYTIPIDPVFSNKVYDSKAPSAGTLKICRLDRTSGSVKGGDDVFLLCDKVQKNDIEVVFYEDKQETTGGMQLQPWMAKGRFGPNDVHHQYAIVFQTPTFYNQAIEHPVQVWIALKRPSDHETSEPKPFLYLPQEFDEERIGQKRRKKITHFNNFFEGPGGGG

GST-Hu-p50 = GST-Hu-p50 (Homo sapiens, UniProt P19838 7-356)
Chain of GST-Hu-p50 (P19838 7-356): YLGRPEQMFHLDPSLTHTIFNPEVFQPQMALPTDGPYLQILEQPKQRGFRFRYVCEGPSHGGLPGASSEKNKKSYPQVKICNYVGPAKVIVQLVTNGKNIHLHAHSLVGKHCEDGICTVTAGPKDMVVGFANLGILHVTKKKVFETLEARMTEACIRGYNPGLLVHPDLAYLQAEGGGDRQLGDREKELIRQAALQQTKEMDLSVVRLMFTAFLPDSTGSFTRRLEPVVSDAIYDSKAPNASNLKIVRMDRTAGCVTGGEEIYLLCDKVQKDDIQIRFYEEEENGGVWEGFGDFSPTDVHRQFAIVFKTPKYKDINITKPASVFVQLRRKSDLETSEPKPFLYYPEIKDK

Sequence	binding signal (GST-Ap-NF-kB RHD)	binding signal [1]	binding signal [2]	binding signal (GST-Co-NF-kB)	binding signal (GST-Dm-Relish)	binding signal (GST-Aq-NF-kB)	binding signal (GST-Hu-p50)
CCGATTAACATCAACTTTCCCCCTGATGTTAATCGGGTCTTGATTCGCTTGACGCTGCTG	7.6 z-score	7.45 z-score	9.1 z-score	9.36 z-score	3.9 z-score	6.57 z-score	6.16 z-score
CCGATTAACATCACCGGGAATTCTGATGTTAATCGGGTCTTGATTCGCTTGACGCTGCTG	4.62 z-score	5.1 z-score	4.74 z-score	5.5 z-score	4.57 z-score	4.34 z-score	4.01 z-score
CCGATTAACATCAGGGTATACCCTGATGTTAATCGGGTCTTGATTCGCTTGACGCTGCTG	4.43 z-score	3.42 z-score	2.44 z-score	2.48 z-score	4.16 z-score	6.04 z-score	2.22 z-score
CCGATTAACATCAGGGGAACTACTGATGTTAATCGGGTCTTGATTCGCTTGACGCTGCTG	6.92 z-score	6.99 z-score	7.41 z-score	5.65 z-score	9.35 z-score	6.91 z-score	5.5 z-score
CCGATTAACATCAAGGGGGAGAATGATGTTAATCGGGTCTTGATTCGCTTGACGCTGCTG	5.78 z-score	6.63 z-score	7.33 z-score	7.92 z-score	2.2 z-score	4.93 z-score	6.83 z-score
CCGATTAACATCACACAACCCCCTGATGTTAATCGGGTCTTGATTCGCTTGACGCTGCTG	5.16 z-score	3.73 z-score	4.93 z-score	2.31 z-score	4.91 z-score	3.93 z-score	4.68 z-score
CCGATTAACATCAGATTTTCCCCTGATGTTAATCGGGTCTTGATTCGCTTGACGCTGCTG	8 z-score	8.78 z-score	11 z-score	9.39 z-score	4.94 z-score	7.27 z-score	6.35 z-score
CCGATTAACATCAAATTCCCAACTGATGTTAATCGGGTCTTGATTCGCTTGACGCTGCTG	2.17 z-score	3.56 z-score	3.7 z-score	2.15 z-score	3.39 z-score	2.22 z-score	2.66 z-score
CCGATTAACATCACGAAATCCCCTGATGTTAATCGGGTCTTGATTCGCTTGACGCTGCTG	8.93 z-score	9.59 z-score	11.6 z-score	4 z-score	8.34 z-score	6.39 z-score	7.74 z-score
